Experimental findings from PubChem BioAssay (EPA / NIEHS) are described below.

For orientation: AC50 means the midpoint of the concentration-response curve, whichever way the signal moves.

In test [1] the target is Hepatocyte nuclear factor 4-alpha (Homo sapiens) (UniProt P41235). The test can be described thus: ATG_HNF4a_TRANS: Attagene TRANS-FACTORIAL HepG2 Assay for human Hepatocyte Nuclear Factor 4 alpha (HNF4a) (AID 2282982; active means hit-call score of the fitted dose curve at least 0.9, where 1 is the maximum). To be noted: HepG2 HNF4a transactivation reporter, mRNA readout. In a few lines:
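Endpoint reflects transcriptional activation of a GAL4-UAS reporter by an HNF4a-GAL4 chimera in transfected HepG2 cells, 24 h post-dosing. Fluorescence from RT-PCR products separated by capillary electrophoresis; DMSO baseline.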

Test [2] is described as follows: ATG_M_06_TRANS: Attagene TRANS-FACTORIAL HepG2 Assay for M06 Transcription Factor (Internal Marker) (AID 2282983; active means hit-call score of the fitted dose curve at least 0.9, where 1 is the maximum). The following applies: HepG2 Attagene TRANS M06 internal marker reporter. Summed up: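 Read-out: fluorescent reporter cDNA fragments resolved by capillary electrophoresis after RT-PCR and HpaI cut. Source cells were HepG2 carrying transfected multi-reporter GAL4 constructs, dosed 24 h. Increase over DMSO control analysed.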

Test [3] has as its target Nuclear receptor subfamily 4 group A member 2 (Homo sapiens) (UniProt P43354). The test can be described thus: ATG_NURR1_TRANS: Attagene TRANS-FACTORIAL HepG2 Assay for human Nuclear Receptor Related Protein 1 (NURR1) (AID 2282985; active means hit-call score of the fitted dose curve at least 0.9, where 1 is the maximum). To be noted: HepG2 Attagene TRANS reporter, mRNA readout. Summed up: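 Endpoint: reporter mRNA increase relative to DMSO. HepG2 cells transfected with reporter units, treated 24 h; RNA processed by RT-PCR, labelling, HpaI digestion and capillary electrophoresis.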

Test [4] deals with Transcriptional activator Myb (Homo sapiens) (UniProt P10242). The test can be described thus: ATG_Myb_CIS: Attagene CIS-FACTORIAL HepG2 Assay for human Myeloblastosis (Myb) Proto-Oncogene Transcription Factor (AID 2282986). To be noted: HepG2 Attagene CIS-FACTORIAL Myb reporter transcription; actives raise or lower the signal. Summed up:
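Fluorescence signals from capillary electrophoresis of RT-PCR-amplified reporter cDNA give the read-out. Cells: HepG2 transfected with multiple cis-regulated reporter units. Exposure lasts 24 hours; DMSO defines baseline for gain or loss of signal.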

The target in test [5] is Nuclear respiratory factor 1 (Homo sapiens) (UniProt Q16656). The test can be described thus: ATG_NRF1_CIS: Attagene CIS-FACTORIAL HepG2 Assay for human Nuclear Respiratory Factor 1 (NRF1) Orphan Gene (AID 2282987). The following applies: HepG2 NRF1 cis-element reporter, Attagene multiplex; actives raise or lower the signal. Summed up: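 Transcriptional reporter readout, one component of a 52-endpoint multiplexed HepG2 panel. Exposure 24 h; mRNA detected via RT-PCR and fluorescent capillary electrophoresis; fitting in both directions against DMSO.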

A short description of test [6]: ATG_NFI_CIS: Attagene CIS-FACTORIAL HepG2 Assay for human Nuclear Factor I (NFI) (AID 2282989). The following applies: HepG2 cis-regulatory reporter, NFI response element transcription; actives raise or lower the signal. Summed up: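 Multiplexed cis-reporter system in human HepG2 cells reports native TF activity as reporter mRNA induction 24 h post-dose. Fragments labelled with 6-FAM, HpaI-digested and resolved by capillary electrophoresis; activity fitted both directions versus DMSO.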

For test [7], the target named is Myc proto-oncogene protein (Homo sapiens) (UniProt P01106). The test can be described thus: ATG_Myc_CIS: Attagene CIS-FACTORIAL HepG2 Assay for human Myelocytomatosis (Myc) Proto-Oncogene Transcription Factor (AID 2282990). The following applies: HepG2, Attagene cis-reporter transcription factor activity; actives raise or lower the signal. Summed up: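 Transiently transfected HepG2 cells bearing cis-promoter reporter units for endogenous transcription factors; 24 h exposure. Reporter mRNA measured by RT-PCR, 6-FAM primer extension, HpaI cut and capillary electrophoresis; bidirectional fit relative to DMSO.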

The nature of test [8]: ATG_NF_kB_CIS: Attagene CIS-FACTORIAL HepG2 Assay for human Nuclear Factor Kappa B (NF-kB) (AID 2282991). The following applies: HepG2 Attagene cis-factorial NF-kB reporter mRNA; actives raise or lower the signal. Summed up:
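HepG2, transient multi-reporter transfection, cis promoter elements (endogenous TFs). 24 h exposure. Total RNA → RT → PCR → 6-FAM label → HpaI → CE. Gain/loss vs DMSO.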

Test [9] in a line: ATG_NRF2_ARE_CIS: Attagene CIS-FACTORIAL HepG2 Assay for human Nuclear Factor Erythroid 2 Related Factor 2 (NFR2) response to Antioxidant Response Elements (ARE) (AID 2282992).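 On AC50: reporter mRNA level measured by RT-PCR and capillary electrophoresis fluorescence.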 The following applies: HepG2 Attagene ARE/NRF2 reporter, transcription factor activity; actives raise or lower the signal. Summed up: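 Endogenous transcription factor activity in human liver HepG2 cells is tracked via a cis-element-driven reporter within a multiplexed set. mRNA induction is read by RT-PCR and capillary electrophoresis after 24 h, with DMSO as baseline.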

Test [10] in a line: ATG_Oct_MLP_CIS: Attagene CIS-FACTORIAL HepG2 Assay for human Octamer-Binding Transcription Factor (Oct) (AID 2282993). To be noted: HepG2 Attagene cis-factorial Oct reporter, mRNA; actives raise or lower the signal. In a few lines: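 After 24 h compound exposure, transfected HepG2 cells were lysed for total RNA; reporter-specific cDNA was PCR-amplified, fluorescently labelled and sized by capillary electrophoresis. Bidirectional curve fitting used DMSO as baseline.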

Test [11] addresses Oxysterols receptor LXR-beta (Homo sapiens) (UniProt P55055). The test can be described thus: ATG_LXRb_TRANS: Attagene TRANS-FACTORIAL HepG2 Assay for human Liver X Receptor beta (LXRb) (AID 2282981; active means hit-call score of the fitted dose curve at least 0.9, where 1 is the maximum). The following applies: HepG2 Attagene TRANS GAL4-LXRb reporter, mRNA. Summed up:
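Multiplexed reporter assay, HepG2, 24 h dosing. Fluorescence of labelled RT-PCR products after capillary electrophoresis gives transcript level; positive fitting direction relative to DMSO.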

Test [12] is described as follows: ATG_M_32_TRANS: Attagene TRANS-FACTORIAL HepG2 Assay for M32 Transcription Factor (Internal Marker) (AID 2282984; active means hit-call score of the fitted dose curve at least 0.9, where 1 is the maximum;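 further: transcript level of a background control reporter unit measured by RT-PCR and capillary electrophoresis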). To be noted: HepG2 Attagene TRANS M32 internal marker reporter. In a few lines: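 Internal-marker readout from a multiplexed transcription reporter panel. HepG2 cells were transfected with GAL4-UAS reporter units, treated 24 hours, and reporter transcript levels determined by fluorescence after RT-PCR and capillary separation.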

The target of test [13] is Cellular tumor antigen p53 (Homo sapiens) (UniProt P04637). The test can be described thus: ATG_p53_CIS: Attagene CIS-FACTORIAL HepG2 Assay for human p53 Transcription Factor (AID 2282994). To be noted: HepG2 p53 cis-element reporter, Attagene mRNA; actives raise or lower the signal. In a few lines:
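Steps: transfect HepG2 with multiplexed cis reporter constructs; dose chemicals 24 h; extract RNA, reverse-transcribe, PCR-amplify reporter sequences; FAM-label, HpaI-digest, resolve fragments by CE. Activity fitted both directions relative to DMSO.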

Molecules are shown by their SMILES. Records with an inconclusive call do not appear. Active and inactive are the calls of the source. How the source made its calls, unless noted: active means hit-call score of the fitted dose curve at least 0.9, where 1 is the maximum; inactive means score below 0.9.

Sequence of Myc proto-oncogene protein (Homo sapiens) (P01106 whole entry, looked up): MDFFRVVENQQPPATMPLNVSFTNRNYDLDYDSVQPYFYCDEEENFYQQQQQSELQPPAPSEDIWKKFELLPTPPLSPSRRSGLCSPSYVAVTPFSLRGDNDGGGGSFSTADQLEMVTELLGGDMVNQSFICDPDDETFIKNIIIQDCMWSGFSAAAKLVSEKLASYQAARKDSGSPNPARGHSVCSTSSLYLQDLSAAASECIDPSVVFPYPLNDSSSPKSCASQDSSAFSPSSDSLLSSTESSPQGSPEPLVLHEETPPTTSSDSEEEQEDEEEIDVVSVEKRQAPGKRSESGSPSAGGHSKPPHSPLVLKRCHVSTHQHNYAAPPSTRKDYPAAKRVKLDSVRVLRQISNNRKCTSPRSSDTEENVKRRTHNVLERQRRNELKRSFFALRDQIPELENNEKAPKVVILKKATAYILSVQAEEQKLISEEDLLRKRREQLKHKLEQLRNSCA
Sequence of Oxysterols receptor LXR-beta (Homo sapiens) (P55055 whole entry, looked up, the tested form may be a part): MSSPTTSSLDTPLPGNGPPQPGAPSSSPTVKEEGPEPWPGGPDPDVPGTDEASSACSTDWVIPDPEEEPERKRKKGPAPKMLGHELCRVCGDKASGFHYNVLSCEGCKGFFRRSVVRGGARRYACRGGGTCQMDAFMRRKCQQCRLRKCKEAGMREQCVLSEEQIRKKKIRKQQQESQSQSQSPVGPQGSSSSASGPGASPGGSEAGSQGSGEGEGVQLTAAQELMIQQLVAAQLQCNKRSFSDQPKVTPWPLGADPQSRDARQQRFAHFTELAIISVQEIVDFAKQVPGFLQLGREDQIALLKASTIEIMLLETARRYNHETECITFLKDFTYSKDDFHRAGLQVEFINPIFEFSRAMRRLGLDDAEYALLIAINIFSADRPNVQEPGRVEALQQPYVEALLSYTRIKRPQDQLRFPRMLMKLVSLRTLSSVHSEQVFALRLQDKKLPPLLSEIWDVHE
Sequence of Cellular tumor antigen p53 (Homo sapiens) (P04637 whole entry, looked up, the tested form may be a part): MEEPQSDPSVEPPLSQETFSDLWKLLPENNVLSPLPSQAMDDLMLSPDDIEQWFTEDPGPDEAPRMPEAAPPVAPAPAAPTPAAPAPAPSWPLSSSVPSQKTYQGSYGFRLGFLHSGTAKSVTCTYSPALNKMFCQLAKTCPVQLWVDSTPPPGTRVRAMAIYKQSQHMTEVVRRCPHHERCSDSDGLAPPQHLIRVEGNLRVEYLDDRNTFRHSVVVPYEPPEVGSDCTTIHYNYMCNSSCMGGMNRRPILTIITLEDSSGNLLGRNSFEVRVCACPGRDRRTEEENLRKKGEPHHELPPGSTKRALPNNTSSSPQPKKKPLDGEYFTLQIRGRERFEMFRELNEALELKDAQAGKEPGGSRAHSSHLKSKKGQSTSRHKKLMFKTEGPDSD
Sequence of Transcriptional activator Myb (Homo sapiens) (P10242 whole entry, looked up): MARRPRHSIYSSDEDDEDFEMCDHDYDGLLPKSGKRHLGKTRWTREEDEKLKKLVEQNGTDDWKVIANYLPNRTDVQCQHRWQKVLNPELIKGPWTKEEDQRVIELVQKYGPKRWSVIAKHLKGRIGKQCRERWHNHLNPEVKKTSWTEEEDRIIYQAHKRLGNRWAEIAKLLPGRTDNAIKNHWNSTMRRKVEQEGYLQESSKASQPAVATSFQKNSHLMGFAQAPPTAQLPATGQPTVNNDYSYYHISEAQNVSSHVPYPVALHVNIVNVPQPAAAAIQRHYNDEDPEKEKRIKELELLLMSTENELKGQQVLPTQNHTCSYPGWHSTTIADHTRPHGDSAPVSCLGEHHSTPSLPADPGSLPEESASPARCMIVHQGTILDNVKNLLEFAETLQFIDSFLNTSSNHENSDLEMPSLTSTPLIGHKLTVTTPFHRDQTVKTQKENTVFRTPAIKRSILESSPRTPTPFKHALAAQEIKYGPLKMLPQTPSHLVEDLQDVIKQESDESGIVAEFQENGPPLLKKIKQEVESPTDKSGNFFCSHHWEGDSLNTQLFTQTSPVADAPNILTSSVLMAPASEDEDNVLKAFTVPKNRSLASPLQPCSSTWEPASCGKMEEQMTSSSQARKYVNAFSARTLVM
Sequence of Nuclear receptor subfamily 4 group A member 2 (Homo sapiens) (P43354 whole entry, looked up): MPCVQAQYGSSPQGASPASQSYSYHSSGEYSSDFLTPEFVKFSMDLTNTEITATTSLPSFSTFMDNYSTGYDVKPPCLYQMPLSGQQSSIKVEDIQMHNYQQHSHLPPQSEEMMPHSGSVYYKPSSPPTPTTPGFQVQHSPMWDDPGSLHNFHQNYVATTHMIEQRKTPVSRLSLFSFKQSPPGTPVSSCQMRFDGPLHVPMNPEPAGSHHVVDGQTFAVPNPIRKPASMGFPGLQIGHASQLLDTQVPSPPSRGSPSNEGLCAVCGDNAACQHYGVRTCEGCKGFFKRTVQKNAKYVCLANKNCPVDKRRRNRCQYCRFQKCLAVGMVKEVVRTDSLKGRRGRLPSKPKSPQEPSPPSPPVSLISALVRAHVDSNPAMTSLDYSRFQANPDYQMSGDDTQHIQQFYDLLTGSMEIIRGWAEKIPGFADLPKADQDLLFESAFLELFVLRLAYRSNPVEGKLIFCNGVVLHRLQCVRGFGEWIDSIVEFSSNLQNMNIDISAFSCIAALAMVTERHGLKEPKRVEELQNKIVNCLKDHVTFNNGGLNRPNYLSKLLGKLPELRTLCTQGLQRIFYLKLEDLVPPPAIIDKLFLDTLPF
Sequence of Hepatocyte nuclear factor 4-alpha (Homo sapiens) (P41235 whole entry, looked up, the tested form may be a part): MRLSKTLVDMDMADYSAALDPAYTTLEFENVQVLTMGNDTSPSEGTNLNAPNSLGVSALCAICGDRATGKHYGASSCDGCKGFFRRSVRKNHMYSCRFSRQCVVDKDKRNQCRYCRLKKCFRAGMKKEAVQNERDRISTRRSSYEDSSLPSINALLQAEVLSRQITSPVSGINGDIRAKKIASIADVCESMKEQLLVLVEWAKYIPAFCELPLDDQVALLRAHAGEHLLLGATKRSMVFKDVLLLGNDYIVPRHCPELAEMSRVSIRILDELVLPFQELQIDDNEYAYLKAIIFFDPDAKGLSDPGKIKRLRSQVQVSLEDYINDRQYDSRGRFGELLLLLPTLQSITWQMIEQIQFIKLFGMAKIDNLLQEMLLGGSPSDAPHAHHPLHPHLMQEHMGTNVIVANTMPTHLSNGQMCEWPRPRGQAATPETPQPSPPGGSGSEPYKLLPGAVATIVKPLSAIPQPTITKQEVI
Sequence of Nuclear respiratory factor 1 (Homo sapiens) (Q16656 whole entry, looked up): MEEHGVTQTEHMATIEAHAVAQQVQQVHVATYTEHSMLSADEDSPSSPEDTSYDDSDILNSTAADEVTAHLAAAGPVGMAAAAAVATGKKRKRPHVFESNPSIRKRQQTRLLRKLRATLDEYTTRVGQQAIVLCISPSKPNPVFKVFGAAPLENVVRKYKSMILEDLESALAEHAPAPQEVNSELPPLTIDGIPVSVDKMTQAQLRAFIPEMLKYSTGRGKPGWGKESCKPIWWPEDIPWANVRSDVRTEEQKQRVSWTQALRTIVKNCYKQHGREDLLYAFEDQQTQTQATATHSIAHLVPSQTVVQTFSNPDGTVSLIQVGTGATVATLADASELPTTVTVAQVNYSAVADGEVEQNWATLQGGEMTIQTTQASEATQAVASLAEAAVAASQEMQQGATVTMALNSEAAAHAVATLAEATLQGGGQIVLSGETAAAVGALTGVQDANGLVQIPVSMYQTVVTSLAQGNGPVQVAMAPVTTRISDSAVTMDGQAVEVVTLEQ

Turning to `CCO[Si](CC)(OCC)OCC`, the result in [1], in test [2], in [3], in test [4], in [5] and in test [6] was inactive. Besides, the outcome in test [7], in [8] and in test [10] was inactive. Moreover, the AC50 in [9] is 19.8 µM (active).
In the case of `C=C(C)C(=O)OCCC[Si](OC)(OC)OC`, the outcome in test [11], in test [1], in test [12], in test [4], in test [5] and in test [6] was inactive. For the same compound, the call in test [7], in [9], in [10] and in test [13] was inactive.
As to `CCCCC/C=C\C=C\C(=O)OCC`, the result in test [1], in test [2], in test [12], in test [7], in test [9] and in [10] was inactive. The AC50 in test [4] is 103 µM (active); in [5], 50.4 µM (active); in test [6] it was 40 µM (active); in test [13] it was 156 µM (active).
Turning to `CCC(C)(C)C1CCC(OC)CC1` (centres undefined), the result in test [11], in test [3], in test [4], in test [5], in [6] and in test [7] was inactive. In addition, the compound was classed as inactive in test [9] and in [10].
Regarding `CCCCN(CCCC)CCCCCCN(CCCC)CCCC`, the result in [11], in [12], in test [4], in [5], in [6] and in test [7] was inactive. Besides, the compound was called inactive in test [9], in test [10] and in test [13].
As to `CC(O)COCC(C)O` (centres undefined), the outcome in test [11], in test [12], in test [4], in test [5], in [7] and in test [8] was inactive. In addition, the outcome in test [9], in [10] and in test [13] was inactive.
On to `c1ccc2scnc2c1`, for which the result in test [11], in test [2], in test [4], in test [5], in test [6] and in test [7] was inactive. The result in [8] and in test [10] was inactive. In addition, the AC50 in test [9] was 42.1 µM (active).
On to `CC(=O)c1cccnc1`, for which the call in test [11], in [12], in [4], in test [5], in test [6] and in [7] was inactive. In addition, the result in [8], in test [9], in test [10] and in test [13] was inactive.
`CC1=CCC(C(C)C)=CC1`: the call in test [11], in test [3], in test [4], in test [5], in test [6] and in test [7] was inactive. The call in [9], in [10] and in [13] was inactive.
For the compound `C[N+](C)(C)CCO`, the outcome in [11], in test [1], in [4], in test [5], in test [6] and in test [7] was inactive. The compound was called inactive in [10]. In addition, in test [9], the half-maximal activity concentration (AC50) is 101 µM (active).
As to `COc1ccc(C(C)=O)cc1`, the outcome in test [11], in [3], in test [4], in [5], in [7] and in test [9] was inactive. In test [10], the compound was called inactive.
Turning to `CCCCCc1cccc(=O)o1`, the outcome in test [11], in test [12], in test [4], in [5], in test [6] and in test [7] was inactive. The compound was called inactive in [8], in test [10] and in test [13]. Besides, the AC50 in [9] was 41.5 µM (active).
